The supplement of paper PMC6411743
± gives the standard deviation of the averaged measurements. Of roughly 5,400 targets only a part is listed; those with the largest changes were picked by preference.

Compound: Nc1nc2c(ncn2[C@@H]2O[C@H](COP(=O)(O)OP(=O)(O)OP(=O)(O)O)[C@@H](O)[C@H]2O)c(=O)[nH]1 [guanosine triphosphate]
Assay: NP40-soluble protein abundance relative to vehicle (solubility fold change) (ratio); higher = more soluble protein in presence of GTP
Description: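 Solubility proteome profiling in Jurkat crude lysate. Lysate was treated with Mg-GTP (0.1-10 mM) for 10 min at room temperature and 3 min at 37 °C, then solubilised with 0.8% NP40 and benzonase, followed by ultracentrifugation. Proteins were quantified by TMT10 LC-MS/MS; the value is the NP40-soluble abundance relative to the NP40-processed vehicle, from 3 independent experiments.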

Chain of UniProt O60669 (O60669 whole entry): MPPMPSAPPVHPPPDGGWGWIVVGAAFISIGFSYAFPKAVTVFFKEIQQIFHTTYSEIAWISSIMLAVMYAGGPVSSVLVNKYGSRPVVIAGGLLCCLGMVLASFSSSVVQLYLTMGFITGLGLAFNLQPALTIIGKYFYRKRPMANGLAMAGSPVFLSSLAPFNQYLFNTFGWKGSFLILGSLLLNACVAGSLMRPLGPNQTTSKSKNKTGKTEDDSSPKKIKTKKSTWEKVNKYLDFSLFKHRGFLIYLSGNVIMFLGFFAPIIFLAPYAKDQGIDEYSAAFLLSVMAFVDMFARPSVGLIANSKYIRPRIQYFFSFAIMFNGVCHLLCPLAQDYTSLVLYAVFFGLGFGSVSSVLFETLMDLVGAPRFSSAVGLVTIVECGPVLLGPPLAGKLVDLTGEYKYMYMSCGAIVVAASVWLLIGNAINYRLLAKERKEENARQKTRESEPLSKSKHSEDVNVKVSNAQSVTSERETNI
Chain of UniProt Q9BRQ6 (Q9BRQ6 whole entry, one chain of several): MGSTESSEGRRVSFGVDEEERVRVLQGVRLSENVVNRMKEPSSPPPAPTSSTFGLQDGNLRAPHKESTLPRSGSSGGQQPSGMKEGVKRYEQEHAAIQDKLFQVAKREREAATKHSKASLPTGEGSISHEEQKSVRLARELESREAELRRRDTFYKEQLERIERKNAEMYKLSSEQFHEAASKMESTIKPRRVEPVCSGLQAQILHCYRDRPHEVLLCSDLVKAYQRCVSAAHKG
Chain of UniProt O94906 (O94906 whole entry): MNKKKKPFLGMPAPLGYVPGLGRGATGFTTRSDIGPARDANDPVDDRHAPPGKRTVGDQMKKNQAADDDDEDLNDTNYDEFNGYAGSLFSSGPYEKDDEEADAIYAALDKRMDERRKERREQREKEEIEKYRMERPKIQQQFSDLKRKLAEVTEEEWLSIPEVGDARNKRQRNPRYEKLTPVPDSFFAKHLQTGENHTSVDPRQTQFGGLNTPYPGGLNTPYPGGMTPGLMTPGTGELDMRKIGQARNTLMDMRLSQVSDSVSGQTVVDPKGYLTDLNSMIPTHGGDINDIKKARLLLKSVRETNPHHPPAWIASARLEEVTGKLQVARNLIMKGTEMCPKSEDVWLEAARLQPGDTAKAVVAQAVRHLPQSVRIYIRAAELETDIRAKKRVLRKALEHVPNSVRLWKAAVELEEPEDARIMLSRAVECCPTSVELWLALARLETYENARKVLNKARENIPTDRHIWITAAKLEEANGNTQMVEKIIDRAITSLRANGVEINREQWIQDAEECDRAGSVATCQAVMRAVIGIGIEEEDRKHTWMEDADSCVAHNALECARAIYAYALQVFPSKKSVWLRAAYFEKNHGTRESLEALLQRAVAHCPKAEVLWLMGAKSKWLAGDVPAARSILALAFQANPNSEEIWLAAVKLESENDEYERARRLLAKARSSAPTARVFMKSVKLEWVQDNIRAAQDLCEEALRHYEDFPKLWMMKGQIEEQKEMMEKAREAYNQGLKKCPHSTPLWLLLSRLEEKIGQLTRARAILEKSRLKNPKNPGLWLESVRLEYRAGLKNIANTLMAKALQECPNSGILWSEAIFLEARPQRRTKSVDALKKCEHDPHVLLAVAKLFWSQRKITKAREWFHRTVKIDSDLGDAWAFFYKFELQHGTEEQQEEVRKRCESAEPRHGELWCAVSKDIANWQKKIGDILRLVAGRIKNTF
Chain of UniProt P26368 (P26368 whole entry): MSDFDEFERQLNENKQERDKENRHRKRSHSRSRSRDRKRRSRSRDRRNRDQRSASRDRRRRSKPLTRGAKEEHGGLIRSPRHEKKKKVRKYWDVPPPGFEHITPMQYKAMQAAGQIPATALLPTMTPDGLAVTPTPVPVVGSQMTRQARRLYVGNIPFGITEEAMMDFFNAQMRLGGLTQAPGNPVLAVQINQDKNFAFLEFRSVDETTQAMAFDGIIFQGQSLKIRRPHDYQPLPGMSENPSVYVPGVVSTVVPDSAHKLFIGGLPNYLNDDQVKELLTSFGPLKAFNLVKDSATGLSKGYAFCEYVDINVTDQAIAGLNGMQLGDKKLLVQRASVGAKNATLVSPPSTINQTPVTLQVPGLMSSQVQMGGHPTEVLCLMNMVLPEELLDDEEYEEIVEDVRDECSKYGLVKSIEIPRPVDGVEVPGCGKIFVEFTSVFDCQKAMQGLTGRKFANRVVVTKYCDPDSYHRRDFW

Target	NP40-soluble protein abundance (concentration: 0.1mM)	NP40-soluble protein abundance (concentration: 0.5mM)	NP40-soluble protein abundance (concentration: 1mM)	NP40-soluble protein abundance (concentration: 2mM)	NP40-soluble protein abundance (concentration: 4mM)	NP40-soluble protein abundance (concentration: 6mM)	NP40-soluble protein abundance (concentration: 8mM)	NP40-soluble protein abundance (concentration: 10mM)
UniProt P26368|P26368-2	1.21 ± 0.06	1.64 ± 0.23	1.67 ± 0.25	1.69 ± 0.25	1.7 ± 0.29	1.75 ± 0.25	1.73 ± 0.29	1.71 ± 0.26
M0R2S1|P62987 (UniProt P62987)	0.88 ± 0.084	0.895 ± 0.11	1.01 ± 0.17	0.915 ± 0.11	0.89 ± 0.089	0.886 ± 0.068	0.867 ± 0.12	0.941 ± 0.11
UniProt O94906|O94906-2	1.06 ± 0.055	1.17 ± 0.086	1.26 ± 0.17	1.42 ± 0.27	1.66 ± 0.44	1.91 ± 0.46	2.23 ± 0.58	2.34 ± 0.6
J3QTA6|Q9BRQ6 (UniProt Q9BRQ6)	1 ± 0.084	1.01 ± 0.083	1.12 ± 0.14	1.15 ± 0.054	1.15 ± 0.09	1.16 ± 0.062	1.22 ± 0.12	1.26 ± 0.21
SLC16A7 (UniProt O60669)	1.09 ± 0.034	0.98 ± 0.24	1.143 ± 0.0046	1.06 ± 0.15	1.1 ± 0.079	0.966 ± 0.15	1.12 ± 0.089	1.05 ± 0.16
